Source: PubChem (National Center for Advancing Translational Sciences (NCATS))
The list is not random: actives were taken first. Their share in the collection is about 10%.
12-hLO inh – blocks human 12-lipoxygenase activity. P18054. purified 12-hLO, xylenol orange hydroperoxide absorbance. Potency, µM (highest dose often 57.1 µM), inactives show top-dose activity change, negative = inhibition, most hits filed as inhibitors. hit rate 0.12% among 150,000. AID 1452; active = well fitted inhibition curve with a large enough effect; inconclusive = small, poorly fitted or top-dose-only effect; also: potency is read from the fitted curve at half-maximal effect; nearly all actives have a fitted effect of over 55% in size
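150 nM 12hLO, 25 mM Hepes pH 7.0 + 0.01% Triton X-100; cpd preinc 15 min RT; 40 uM arachidonic acid, 30 min RT; Fe-XO 30 min; A573/A405 ratio as read-out.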
ALDH1A1 block – blocks purified human ALDH1A1 activity | P00352 | Purified ALDH1A1, NADH fluorescence, propionaldehyde substrate | Potency, µM (series often up to 75.3 µM), without a hit: top-dose activity, negative = inhibition, most hits filed as inhibitors | hit rate 7.3% among 220,000 | AID 1030;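 also: potency is read from the fitted curve at half-maximal effect; plate controls were no enzyme wells and a reference inhibitor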
Target sequence (P00352 whole entry, looked up): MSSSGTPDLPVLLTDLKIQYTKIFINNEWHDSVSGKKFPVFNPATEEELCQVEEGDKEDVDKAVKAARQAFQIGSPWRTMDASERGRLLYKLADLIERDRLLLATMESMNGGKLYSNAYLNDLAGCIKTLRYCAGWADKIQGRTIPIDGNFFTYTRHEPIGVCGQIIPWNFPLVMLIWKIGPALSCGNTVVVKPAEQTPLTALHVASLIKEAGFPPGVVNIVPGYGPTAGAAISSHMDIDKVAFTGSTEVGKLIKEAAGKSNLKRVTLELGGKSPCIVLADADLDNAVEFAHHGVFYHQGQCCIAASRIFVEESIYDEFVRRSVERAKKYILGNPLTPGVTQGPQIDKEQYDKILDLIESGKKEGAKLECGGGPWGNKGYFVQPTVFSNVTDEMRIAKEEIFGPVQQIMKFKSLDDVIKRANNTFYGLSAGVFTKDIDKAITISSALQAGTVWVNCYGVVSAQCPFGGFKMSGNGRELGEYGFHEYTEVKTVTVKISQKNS
HPGD inh – HPGD (human) dehydrogenase inhibition. purified HPGD, NADH fluorescence kinetic, PGE2 substrate. P15428. Potency, µM, without a hit: at the highest dose activity change, negative = inhibition, usual class: inhibitors. hit rate 4.3% among 150,000; also: potency is read from the fitted curve at half-maximal effect
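NADH formation kinetics: reaction with 30 uM PGE2 and 1 mM NAD+ (final), 20 nM enzyme, Tris-HCl pH 8 with Tween 20, after 15 min compound preincubation at room temperature. Fluorescence change, last versus first of five reads.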
PNC assembly inh – blocks assembly of the perinucleolar compartment. PC3M PTB-GFP, PNC prevalence imaging, 16 h; active compounds read low. activity change (PNC), negative = inhibition, % at 10 µM. hit rate 3.1% among 140,000;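 active = readout at or below -70, meaning at least 70% loss of cells showing the perinucleolar compartment, a nuclear body marking cancer cells; inconclusive = readout between -30 and a set limit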;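 also: plate controls were DMSO wells for no effect and camptothecin positive control wells for full effect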
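PC3M cells stably expressing PTB-GFP, 750–1000 cells/well, treated 16 h at 37 °C with compound (23 nl of library stock), in duplicate. After paraformaldehyde fixation and Hoechst stain, imaged at 20x; PNC prevalence scored by image analysis.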
Lamin A splicing – modulators of lamin A splicing; HeLa LMNA splicing GFP/RFP minigene ratio, 48 h; Potency, µM (top dose mostly 46.1 µM), for inactives: top-dose ratio change, negative = inhibition, usual class: inhibitors; hit rate 0.01% among 200,000; AID 1487; active = well fitted inhibition curve with a large enough effect in the signal ratio, with a control signal flat, not every such curve was filed as active; inconclusive = small, poorly fitted or top-dose-only effect, or effect the other way, or a change in a side signal; the % refers to the signal ratio; also: potency is read from the fitted curve at half-maximal effect
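Read-out is the ratio of GFP to DsRed2 object intensity, acquired by 488 nm laser-scanning cytometry on HeLa lamin A-EGFP minigene reporter cells. Compound incubation 48 hrs at 37 °C in Opti-MEM with 2% FBS; DMSO 0.5% final.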
The depositor's hits bear a star; ? = inconclusive; nt = no result given; [ ] = remark or other dose. Unless noted, calls follow the shape of the dose curve; as a rule, active = well fitted inhibition curve with a large enough effect (not every such curve was filed as active); inconclusive = small, poorly fitted or top-dose-only effect, or another doubt; inactive = no such curve, though single readings can be large or run the other way. Unless noted, % is scaled to controls: 0 for no effect and ±100 for the full control effect.

SMILES | 12-hLO inh | ALDH1A1 block | HPGD inh | PNC assembly inh | Lamin A splicing
CCCCCCCCC1CO1 (configuration not stated) | -9% | -4% | -2% | nt | nt
COc1c(Cl)ccc(Cl)c1C(=O)OCC(=O)O | -5% | 22µM* | -11% | 24 | -1%
O=C(N/N=C/c1ccc(N2CCOCC2)s1)c1ccc(NS(=O)(=O)c2cccs2)cc1 | nt | 16µM* | nt | nt | ?
CC(=O)Oc1ccc2c(c1)CCC1C2CC[C@]2(C)C(OC(C)=O)CCC12 (some centres not stated) | -14% | 9% | -14% | nt | nt
CC(C)N(CC(=O)O)CC(=O)O | 0%[11.4 µM] | ? | 2% | nt | nt
O=C(O)C1C2C=CC(O2)C1C(=O)Nc1ccc(S(=O)(=O)N2CCc3ccccc32)cc1 (configuration not stated) | -13% | 10µM* | -22% | 29 | 2%
CCNC(=O)C(C)Oc1ccc(Cl)cc1Cl (configuration not stated) | nt | -13% | nt | nt | nt
COCCCNC(=O)N1CCN(c2nnc(C)c3c(C)n(-c4ccc(Cl)cc4)nc23)CC1 | nt | nt | nt | nt | -20%[46 µM]
O=C(Nc1cccc2oc(=O)ccc12)c1ccc([N+](=O)[O-])cc1[N+](=O)[O-] | 6% | 7.9µM* | -13% | 25 | -6%
CC(C)NC(=O)CCC(=O)N1Cc2ccccc2Oc2ncccc21 | nt | nt | nt | nt | 0%[46 µM]
COc1ccc(CC(=O)Nc2oc(-c3ccccc3)c(-c3ccccc3)c2C#N)cc1OC | 3% | 1% | ? | -100* | -2%
Cc1ccc2cc(/C=C(\C#N)C(N)=O)c(N3CCCCC3)nc2c1 | 3% | 11µM* | -16% | -15 | ?
CCOC(=O)c1c(C)oc2c1c(C(c1cccnc1)N1CCOCC1)c(O)c1ccccc12 (configuration not stated) | ? | 7.1µM* | 22µM* | 23 | ?
c1ccc2sc(Nc3nc4cc5c(cc4s3)OCO5)nc2c1 | 1% | ? | ? | -124* | ?
O=C(c1cc2cc(Br)cc(Br)c2oc1=O)N1CCCC1 | 1% | ? | 28µM* | -19 | -8%
COC(=O)[C@@H](O)CC[C@@H](C)Cc1c(OC)c(OC)c(C)c(OC)c1OC | nt | 12% | -6% | nt | nt
COc1cc(C(=O)NNC(=O)NC2CCCCC2)cc(OC)c1OC | 1% | 6% | -1% | -120* | -5%
CC(=O)/C(N=Nc1cc(C)ccc1O)=C(\C)O | nt | 2µM* | nt | nt | nt
CCOC(=O)c1cnc(SC)nc1Nc1cccc(F)c1 | -10% | -2% | -9% | 40 | 27%
CC(C)OCCCn1c(SCc2ccccc2C#N)nc2c(sc3ccccc32)c1=O | nt | nt | nt | nt | 1%[46 µM]
O=C(SCc1cccc2ccccc12)c1ccc(Cl)cc1 | -2%[11.4 µM] | -3%[13.5 µM] | -8% | nt | nt
OC1(c2cccnc2)CCN(Cc2nnnn2Cc2ccccc2)CC1 | nt | 16µM* | nt | nt | ?
CC(C)[C@H](NC(=O)Nc1cccc(Br)c1)C(=O)O | 0% | 8% | 3% | -91* | -7%
O=C(NCCC1=CCCCC1)C1CCN(S(=O)(=O)c2ccc(Br)s2)CC1 | -2% | 19µM* | -9% | ? | ?
CCc1nnc(NC(=O)c2ccc(OC)cc2OC)s1 | -5% | 7.9µM* | -11% | ? | -8%
SMILES | 12-hLO inh | ALDH1A1 block | HPGD inh | PNC assembly inh | Lamin A splicing
CCC1=C(OC(=O)N(CC)CC)N2C(=O)OC(=NCCOC)[C@]2(Cc2ccccc2)[C@H]2C1=CC[C@H]1C(=O)N(CC(=O)OC)C(=O)[C@H]12 | -1% | 9% | -3% | nt | nt
CCCOc1ccccc1-n1sc2c(c1=S)-c1cc(OC)cc3c1N(C(=O)C3=O)C2(C)C | -15% | 3% | -19% | 14 | 0%
CCOC(=O)Cc1csc(NC(=O)CS(=O)(=O)Cc2ccccc2)n1 | 2% | -6% | -1% | ? | -5%
CC(C)c1onc(C(=O)Nc2sc3c(c2C#N)CCC3)c1[N+](=O)[O-] | nt | 13µM* | nt | nt | ?
Cc1cc(S(=O)(=O)NC2CCCCC2)ccc1OCC(=O)NCc1ccccn1 | -1% | ? | 16µM* | 36 | 11%
O=C(c1ccco1)N1CCC(n2nnc3ccccc32)CC1 | -3% | 25µM* | -21% | 35 | 8%
CCCc1nnc(-c2cc(OC)c(OC)c(OC)c2)o1 | -2% | ? | -9% | -91* | 4%
COc1ccc(C2=NCC(CSc3nccc(=O)[nH]3)S2)cc1 (configuration not stated) | -1% | ? | 14µM* | -12 | 1%
CCOC(=O)NC(=O)/C(C#N)=C/c1ccc(N(C)C)cc1 | nt | 13µM* | nt | nt | nt
CN(C)CC(CN(C)C)c1ccccn1 | 3%[11.4 µM] | -2%[13.5 µM] | -7% | nt | nt
O=C(Oc1ccc2c(=O)c(Cl)coc2c1)c1cccnc1 | 4% | 20µM* | -21% | -26 | 13%
Cc1ccc(/C=N/NC(=O)c2cccnc2)o1 | nt | -23% | nt | nt | nt
O=c1c2cc(NC(=S)NCCN3CCCCCC3)ccc2nc2n1CCCCC2 | nt | 20µM* | nt | nt | -15%[9.22 µM]
COc1cccc(OCc2ccc(C(=O)NCC3CCCO3)cc2)c1 (configuration not stated) | -1% | -6% | 10µM* | -11 | ?
CNC(=S)N/N=C/c1cn(CCOc2cccc(OC)c2)c2ccccc12 | ? | ? | 16µM* | 16 | ?
CCn1c(=O)cc(OCC(=O)N(C)C2CCCCC2)c2ccccc21 | -2% | 20µM* | -10% | -19 | 1%
COc1ccccc1N(C)S(=O)(=O)c1ccc(C(=O)OCC(=O)Nc2cc(C)on2)cc1 | nt | 7% | nt | nt | -11%[46 µM]
O=C(Cc1noc2ccccc12)NNC(=S)Nc1ccc(Cl)cc1 | nt | 25µM* | nt | nt | nt
CCOC(=O)C1CCCN(C(=O)C(C)Oc2ccc(Cl)cc2Cl)C1 (configuration not stated) | -7% | 9% | -7% | 13 | 4%
O=[N+]([O-])c1cc(-c2ccc(C(=S)N3CCOCC3)o2)ccc1Cl | nt | 4µM* | nt | nt | 7%[9.22 µM]
O=C(N[C@H]1CCCc2ccccc21)O[C@@H]1C(=O)c2cc(Br)ccc2O[C@H]1c1ccc2c(c1)OCO2 | nt | ? | -10% | nt | nt
Cc1ccc(CNc2ncnc3c2c(-c2ccccc2)cn3-c2ccccc2)cc1 | nt | nt | nt | nt | 2%[46 µM]
O=C(CSc1nccn1Cc1ccc(F)cc1)Nc1ccc2c(c1)OCCO2 | nt | nt | nt | nt | -13%[46 µM]
C[C@@H]1[C@H](C)CC[C@@]2(C(=O)O)CC[C@]3(C)C(=CC[C@H]4[C@@]5(C)CC[C@@H](O)C(C)(C)[C@@H]5CC[C@@]43C)[C@@H]12 | -3%[25.6 µM] | 13%[20.9 µM] | -2% | nt | -3%
